The list is not random: actives were taken first. Their share in the collection is about 3.8%.
Nrf2 block: inhibitors of Nrf2 signaling. A549 ARE-Fluc reporter, luciferase luminescence, 18-24 h. Potency, µM (highest dose often 46 µM), for the others: top-dose activity change, negative = inhibition, most hits filed as inhibitors. actives 2.1% (n = 360,000); also: % is scaled to controls: 0 for no effect and ±100 for the full control effect; nearly all actives have a fitted effect of over 60% in size
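Nrf2 activity is the BugLite luminescence, read 15 min after reagent at room temperature, following CellTiter-Fluor cytotoxicity readout (30 min, 37C). Compound titrations were applied for 18-24 h to 5000 A549 ARE_Fluc cells/well in 5% FBS OPTI-MEM.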
ELG1 repair inh: blocks ELG1-dependent DNA repair in HEK293T cells; HEK293T ELG1-luciferase reporter, luminescence, 16 h; DNA damage induced by 5-fluorouridine; Potency, µM (top dose mostly 46.1 µM), without a hit: top-dose activity change, negative = inhibition, usual class: inhibitors; actives 2.3% (n = 330,000); also: % is scaled to controls: 0 for no effect and ±100 for the full control effect; nearly all actives have a fitted effect of over 55% in size
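Step one: seed 2,000 cells per well. Step two: pin-transfer compound or DMSO alongside 5-fluorouridine. Step three: incubate 16 hr, 37 °C, 5% CO2. Step four: add ONE-Glo, wait 30 min, read luminescence.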
IDH1 R132H inh: human IDH1 R132H inhibition | IDH1-R132H enzyme, NADPH consumption, diaphorase/resazurin fluorescence | Potency, µM (titrated, usually from 76.6 µM), inactives show top-dose activity change, negative = inhibition, most hits filed as inhibitors | actives 0.093% (n = 390,000); also: % is scaled to controls: 0 for no effect and ±100 for the full control effect; nearly all actives have a fitted effect of over 65% in size
Target sequence (O75874 whole entry R132H, stated change not applied): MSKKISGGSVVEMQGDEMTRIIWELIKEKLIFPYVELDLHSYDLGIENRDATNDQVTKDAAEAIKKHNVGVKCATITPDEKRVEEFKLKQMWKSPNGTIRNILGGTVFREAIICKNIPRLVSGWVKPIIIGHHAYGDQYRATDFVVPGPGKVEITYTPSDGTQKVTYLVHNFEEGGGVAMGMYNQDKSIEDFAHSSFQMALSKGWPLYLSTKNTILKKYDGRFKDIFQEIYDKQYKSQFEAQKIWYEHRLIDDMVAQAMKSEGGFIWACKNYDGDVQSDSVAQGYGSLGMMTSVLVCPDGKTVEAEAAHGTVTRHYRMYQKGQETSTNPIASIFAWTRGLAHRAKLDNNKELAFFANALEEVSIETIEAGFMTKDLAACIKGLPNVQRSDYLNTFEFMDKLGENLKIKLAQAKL
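IDH1-R132H (0.5 ug/mL) preincubated 30 min with compound, then NADPH (0.016 mM) and alpha-KG (2 mM) added; 80 min at RT, pH 7.5. Remaining NADPH coupled via diaphorase/resazurin to fluorescence (540/590 nm); concentration-response curves normalized to no-enzyme control.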
Nrf2 activator: Nrf2 pathway activation; actives 0.31% (n = 410,000); AREc32 ARE-luciferase reporter (MCF7-derived line), luminescence, 24 h; AID 624171; Potency, µM (series often up to 46.1 µM), for inactives: top-dose activation, usual class: activators; also: % of control where 0% means no effect; nearly all actives have a fitted effect of over 65% in size
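AREc32 cells carrying an ARE-driven firefly luciferase, 1000 cells/well in OPTI-MEM with 5% FBS, dosed after overnight attachment and incubated 24 hr at 37 deg C. Steady-Glo luminescence read after 30 min at RT.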
A549 viability: A549 cytotoxicity, counter-screen for Nrf2 inhibitors; A549 ARE-Fluc cells, CellTiter-Fluor viability, 18-24 h; Potency, µM (titrated, usually from 46 µM), inactives show top-dose activity change, negative = cytotoxicity, hits mostly inhibitors; actives 0.16% (n = 390,000); AID 504648; also: % is scaled to controls: 0 for no effect and ±100 for the full control effect
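A549 ARE_Fluc cells in 5% FBS OPTI-MEM were exposed to compounds in concentration-response for 18-24 h at 37 deg C. Viability was read by CellTiter-Fluor fluorescence (Ex 405/Em 525) after 30 min, before the luciferase read.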
Numbers without * were called inactive; ? = inconclusive; nt = no result shown; [ ] = remark or other dose. Calls follow the shape of the dose curve; as a rule, active = well fitted curve in the direction sought with a large enough effect; inconclusive = small, poorly fitted or top-dose-only effect, or another doubt; inactive = no such curve, though single readings can be large; an effect the other way counts as inactive or inconclusive. Potency is read from the fitted curve at half-maximal effect.

SMILES	Nrf2 block	ELG1 repair inh	IDH1 R132H inh	Nrf2 activator	A549 viability
O=C1CCc2cc([S+](=O)([O-])Nc3ccc(N[S+](=O)([O-])c4ccc5c(c4)CCC(=O)N5)cc3)ccc2N1	-17%	nt	nt	nt	12%
CCC(=O)N1CCc2cc(OC)c(OC)cc2C1COc1ccc(C(=O)OC)cc1 (stereo not drawn)	?	2.6µM*	6%	3%	2%
CC(C)NC(=O)N(C)C[C@H]1Oc2ccc(NC(=O)Cc3ccccc3)cc2C(=O)N([C@H](C)CO)C[C@@H]1C	14%	16%	3%[38.3 µM]	-1%	19%
CC1Cc2cc(S(=O)(=O)N3CCN(c4cccc(Cl)c4)CC3)ccc2N1C(=O)C1CC1 (stereo not drawn)	?	?	-1%	-1%	2%
COc1ccc(CNC(=O)c2csc(Cc3ccc(Cl)cc3)n2)cc1	23µM*	?	10%	3%	9%
CCS(=O)(=O)c1nnnn1-c1ccccc1S(C)(=O)=O	-17%	15µM*	9%	?	-25%
Cc1sc2ncnc(N3CCC(C(=O)Nc4ccc(OC(F)F)c(Cl)c4)CC3)c2c1C	?	10µM*	7%	-2%	-28%
COc1ccc(-c2nc(C)c(CCNC(=O)C(=O)Nc3cc(C)cc(C)c3)s2)cc1OC	nt	nt	-15%	0%	-1%
CN(CC(=O)Nc1ccc(Cl)cc1)C(=O)c1cccc(S(=O)(=O)N2CCN(Cc3ccccc3)CC2)c1	13µM*	?	-8%	1%	?
Cc1noc(/C=C/c2cccnc2)c1[N+](=O)[O-]	18µM*	?	0%	14%	?
O=C(NCc1ccco1)c1c[nH]c2ccc(S(=O)(=O)Nc3ccc(F)cc3F)cc2c1=O	-9%	nt	5%	27%	-1%
O=C(N/N=C/c1ccc(O)cc1O)c1ccc(CN2C(=O)c3cccc4cccc2c34)cc1	9.2µM*	2.9µM*	6%	0%	?
CCCN1C(=O)c2ccccc2NC1c1ccc(OC)c(COc2ccc([N+](=O)[O-])cc2)c1 (stereo not drawn)	-29%	nt	nt	nt	0%
O=C(CSc1nnc(-c2ccco2)n1Cc1ccccc1)NC(=O)NCc1ccccc1	21%	18µM*	1%	0%	2%
CC(C)(CNC(=O)/C=C/c1ccc(F)cc1)CNC(=O)/C=C/c1ccc(F)cc1	-2%	23µM*	3%	9%	-3%
O=C(COc1ccc2c(-c3ccccc3)cc(=O)oc2c1)Nc1ccc(CN2CCOCC2)cc1	-8%	-1%	8%	0%	7%
CCCCNC(=O)CCn1c(=O)c2cccn2c2cccnc21	?	nt	5%	19%	-1%
CCOc1ccc(NC(=O)CN2CCN(CC(=O)Nc3ccccc3OC)CC2)cc1	-22%	?	0%	5%	2%
O=C(COC(=O)c1cc([N+](=O)[O-])ccc1NCCO)c1ccc(Cl)cc1	2%	?	13%	0%	0%
CC(=O)c1cccc(NC(=O)CCc2c(C)nc3c(-c4ccc(F)cc4)c(C)nn3c2C)c1	-6%	nt	4%	0%	2%
CCN(C(C)=O)c1cnc(C=NNC(N)=S)c2ccccc12	8.2µM*	nt	3%	2%	?
COc1ccc(CCNC(=O)Cn2nc(C)c3c(C)n(-c4ccccc4)nc3c2=O)c(OC)c1	-23%	-7%	-8%	3%	4%
O=C(NCCCc1cnc[nH]1)NCCCN(Cc1ccc(Cl)c(Cl)c1)c1ccc(Br)cn1	10%	nt	nt	nt	-1%
O=C(Nc1ncccc1O)c1ccc(NS(=O)(=O)c2ccc3[nH]c(=O)[nH]c3c2)cc1	16%	0%	6%	?	8%
Cn1c2cc(S(C)=O)sc2c2cnn(Cc3ccccc3F)c(=O)c21 (stereo not drawn)	-14%	nt	nt	nt	11%
SMILES	Nrf2 block	ELG1 repair inh	IDH1 R132H inh	Nrf2 activator	A549 viability
CSc1nc(Cl)c(Cc2ccc(OC(C)C)cc2)c(N(C)C)n1	?	?	12%	2%	14%
C=CCn1cc(C(=O)NCC2CCCO2)c(=O)c2cc(S(=O)(=O)N3CCCCCC3)ccc21 (stereo not drawn)	-8%	10µM*	2%	0%	11%
CC1(C)Cc2c(c(N3CCCC3)nc3sc4c(N5CCN(CCO)CC5)ncnc4c23)CO1	10%	8.2µM*	5%	3%	-11%
O=C(Oc1cc2oc(=O)cc(-c3ccccc3)c2cc1Cl)C1CCCCC1	nt	16µM*	-5%	0%	-10%
CC1(C)CC(=O)C2=C(C1)OC1=C(C(=O)CC(C)(C)C1)C2c1ccc(O)cc1O	nt	?	-1%	-3%	18µM*
CN(Cc1nccn1C)C(=O)c1cc(COc2ccc3ncccc3c2)on1	21µM*	?	8%	0%	-7%
CC(c1ccccc1)N(CCC(c1ccccc1)C1CCOC(C)(C)C1)C(=O)c1ccco1 (stereo not drawn)	-16%	23µM*	?	0%	1%
CCNc1nc(NCC)nc(-n2cc(C(=O)c3cc(Cl)ccc3O)cn2)n1	7%	nt	nt	nt	-4%
CN(c1ccc(C(=O)Nc2nccs2)cc1)S(=O)(=O)c1ccccc1	nt	-25%	11%	1%	-1%
COc1ccc(OC)c(CCNC(=O)c2ccc3c(=O)[nH]c4c(C(=O)NC(C)C)sc(=S)n4c3c2)c1	2%	10µM*	-17%	0%	-7%
Cc1ccc(-c2n[nH]c(=S)n2/N=C/C=C/c2ccccc2[N+](=O)[O-])cc1	-18%	0%	0%	?	-16%
O=C(c1noc2c1CCCCC2)N1CCN(c2cccc(C(F)(F)F)c2)CC1	?	nt	10%	0%	7%
CCCOC(=O)c1ccc(-c2c(C)noc2-c2ccc(OC)cc2O)o1	-3%	21µM*	7%	3%	-17%
O=c1oc2ccccc2nc1/C=C(O)/C=C\c1ccccc1	3%	33%	4%	16µM*	-9%
CCOC(=O)c1nc(NCc2ccc(Cl)cc2)c2c(C)noc2n1	nt	nt	7%	-1%	-1%
CC(=O)c1ccccc1OCC(=O)Nc1cccc(S(=O)(=O)N2CCCC2)c1	13µM*	?	-5%	5%	0%
COc1ccc(Cl)cc1Nc1cc(C)nc2nc(-c3ccccc3C)nn12	23%	nt	0%	1%	1%
Cc1cccc(N2CCN(C(=O)c3ccc4nccnc4c3)CC2C)c1 (stereo not drawn)	-1%	-2%	-2%	0%	2%
CCOC(=O)N1CCc2c(sc3c2c(=O)n(-c2ccc(CC)cc2)c(=O)n3CC(=O)Nc2ccc(C)cc2)C1	4%	nt	0%	1%	1%
O=c1c2[nH]c3ccsc3c2cnn1Cc1ccccc1F	3%	nt	nt	nt	9%
CCn1c(=O)cc(SCC(=O)Nc2ccc(C)c(F)c2)c2ccccc21	23µM*	nt	-18%	-1%	-4%

Assay outcomes (PubChem)
